# Inconclusive results are not listed. Active and inactive are the calls of the source. The call rests on the fitted dose curve; in most records, active means well fitted cell-killing curve with a large enough effect in the repeat runs; inconclusive means weak or mixed curves, or effect the other way; inactive means flat fitted curve, though single readings scatter.
# Experiment: cAMP Responsive Elements (CRE) small molecule antagonists, cell-based qHTS assay: qHTS cell viability counter screen (AID 2060913); further: nearly all actives have a fitted effect of over 40% in size
# Conditions: CRE-bla HEK293T viability, CellTiter-Glo luminescence, 5 h; series mostly up to 92.4 µM; viability change, negative = cytotoxic: at the top concentration
# Method in brief: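 Viability of NKH477-stimulated (0.25 uM final) CRE-bla HEK293T cells is measured by CellTiter-Glo luminescence following 3 hrs compound exposure at 37 C.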
# On the % scale 0 is the no-effect control and ±100 the full control effect.
SMILES,Potency,"viability change, negative = cytotoxic"
NNC(=O)c1ccncc1,inactive,–
Cc1c(N(C)C)c(=O)n(-c2ccccc2)n1C,inactive,–
CN(C)CCOCCN(C)CCO,–,0.482% (inactive)
O=C(O)c1cccc(C(=O)O)c1C(=O)O,–,-3.66% (inactive)
CCCCCCCC(=O)[O-].CCCCCCCC(=O)[O-].[Zn+2],–,-3.82% [at 42.5 µM] (inactive)
CC(C)S,–,-1.26% (inactive)
CCCCCCCCOC(=O)CCCCCCCCC(=O)OCCCCCCCC,–,9.66% (inactive)
O=C(OCC(COC(=O)c1ccccc1)(COC(=O)c1ccccc1)COC(=O)c1ccccc1)c1ccccc1,–,3.07% (inactive)
Nc1ncnc(Nc2ccccc2)n1,–,14.5% [at 42.5 µM] (inactive)
OC12N=C(c3ccccc3)SC1Cc1cc(Cl)ccc12 (stereo not given),–,-4.07% (inactive)
CCC1CO1 (stereo not given),–,1.14% (inactive)
O=C(O)CCC(=O)c1ccc(-c2ccccc2)cc1,–,-3.48% [at 42.5 µM] (inactive)
O=C(O)CONC(=O)c1ccccc1,–,4.99% (inactive)
CCOC(=O)C(O)c1ccccc1 (stereo not given),–,5.63% [at 42.5 µM] (inactive)
COC(=O)CCCC(=O)OC,inactive,–
CC1=CC2C3CC(C=C3C)C2C1 (stereo not given),inactive,–
CC12CCCC=C1C(=O)OC2=O (stereo not given),–,-0.7% (inactive)
C[n+]1ccccc1/C=N/O,–,-0.544% [at 42.5 µM] (inactive)
CC/C=C/CCCCCCCCCCOC(C)=O,–,6.11% (inactive)
Clc1cccc(Cl)n1,–,-16.7% (inactive)

SMILES,Potency,"viability change, negative = cytotoxic"
CN=C(NC#N)NCCSCc1csc(N=C(N)N)n1,–,0.438% [at 42.5 µM] (inactive)
Nc1nc(Cl)nc2c1ncn2[C@@H]1O[C@H](CO)[C@@H](O)[C@@H]1F,–,-1.32% [at 42.5 µM] (inactive)
C[C@@H](O)[C@H]1C(=O)N2C(C(=O)O)=C(S[C@@H]3CN[C@H](C(=O)N(C)C)C3)[C@H](C)[C@H]12,inactive,–
NS(=O)(=O)c1cc2c(cc1Cl)NC=NS2(=O)=O,inactive,–
O=C(O)CCCC[C@@H]1SC[C@@H]2NC(=O)N[C@@H]21,inactive,–
CC(CCc1ccccc1)NCC(O)c1ccc(O)c(C(N)=O)c1 (stereo not given),–,0.333% (inactive)
COC(=O)c1ccc(C)cc1,inactive,–
Cc1c(O)cccc1O,–,-0.459% (inactive)
CN(C(=O)CCCOc1ccc2[nH]c(=O)ccc2c1)C1CCCCC1,–,-1.85% [at 42.5 µM] (inactive)
CSc1c(Cl)c(Cl)c(Cl)c(Cl)c1Cl,–,0.0129% (inactive)
NNc1nncc2ccccc12,inactive,–
CCC(N)(CO)CO,–,-12.7% (inactive)
CC/C=C\C/C=C\C/C=C\CCCCCCCC(=O)OC,–,21.6% (inactive)
CCN(CC)CCNC(=O)c1cc(Cl)c(N)cc1OC,–,0.44% [at 42.5 µM] (inactive)
CCOC(=O)c1ccccc1O,–,-0.987% [at 42.5 µM] (inactive)
CCCCCCCCCC#N,–,-7.82% (inactive)
Cc1ccc(C(=O)Oc2ccc(C(O)CNC(C)(C)C)cc2OC(=O)c2ccc(C)cc2)cc1 (stereo not given),–,-13.8% [at 42.5 µM] (inactive)
CC(=O)N/N=C/c1ccc([N+](=O)[O-])o1,–,0.202% [at 42.5 µM] (inactive)
CS(=O)(=O)c1ccc([C@@H](C[C@H]2CCC(=O)C2)C(=O)Nc2cnccn2)cc1Cl,–,-3.24% (inactive)
CC(C)C=O,–,4.1% (inactive)

# Experiment: cAMP Responsive Elements (CRE) small molecule agonists, cell-based qHTS assay: qHTS cell viability counter screen (AID 2060914);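 further: viability read after 3 h of compound exposure; nearly all actives have a fitted effect of over 50% in size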
# Conditions: CRE-bla HEK293T viability, CellTiter-Glo luminescence, 5 h; series mostly up to 92.4 µM; activity change, negative = cytotoxicity: at the top concentration
# Method in brief: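 CRE-bla HEK293T cells in 10% dialyzed FBS medium were exposed to compounds for 3 h at 37C after 18 h plating. CellTiter-Glo was then added in the same wells, and luminescence was read after 30 min at room temperature.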
SMILES,Potency,"activity change, negative = cytotoxicity"
NNC(=O)c1ccncc1,inactive,–
Cc1c(N(C)C)c(=O)n(-c2ccccc2)n1C,inactive,–
CN(C)CCOCCN(C)CCO,–,5.44% (inactive)
O=C(O)c1cccc(C(=O)O)c1C(=O)O,–,-2.74% (inactive)
CCCCCCCC(=O)[O-].CCCCCCCC(=O)[O-].[Zn+2],–,4.23% [at 42.5 µM] (inactive)
CC(C)S,–,-1.42% (inactive)
CCCCCCCCOC(=O)CCCCCCCCC(=O)OCCCCCCCC,–,2.05% (inactive)
O=C(OCC(COC(=O)c1ccccc1)(COC(=O)c1ccccc1)COC(=O)c1ccccc1)c1ccccc1,–,-0.207% (inactive)
Nc1ncnc(Nc2ccccc2)n1,–,5.14% [at 42.5 µM] (inactive)
OC12N=C(c3ccccc3)SC1Cc1cc(Cl)ccc12 (stereo not given),–,-12.4% (inactive)
CCC1CO1 (stereo not given),–,5.06% (inactive)
O=C(O)CCC(=O)c1ccc(-c2ccccc2)cc1,–,-5.53% [at 42.5 µM] (inactive)
O=C(O)CONC(=O)c1ccccc1,–,3.86% (inactive)
CCOC(=O)C(O)c1ccccc1 (stereo not given),–,6.7% [at 42.5 µM] (inactive)
COC(=O)CCCC(=O)OC,inactive,–
CC1=CC2C3CC(C=C3C)C2C1 (stereo not given),inactive,–
CC12CCCC=C1C(=O)OC2=O (stereo not given),–,-5.54% (inactive)
C[n+]1ccccc1/C=N/O,–,-6.22% [at 42.5 µM] (inactive)
CC/C=C/CCCCCCCCCCOC(C)=O,–,10.4% (inactive)
Clc1cccc(Cl)n1,–,-2.76% (inactive)

SMILES,Potency,"activity change, negative = cytotoxicity"
CN=C(NC#N)NCCSCc1csc(N=C(N)N)n1,–,11.6% [at 42.5 µM] (inactive)
Nc1nc(Cl)nc2c1ncn2[C@@H]1O[C@H](CO)[C@@H](O)[C@@H]1F,–,2.48% [at 42.5 µM] (inactive)
C[C@@H](O)[C@H]1C(=O)N2C(C(=O)O)=C(S[C@@H]3CN[C@H](C(=O)N(C)C)C3)[C@H](C)[C@H]12,inactive,–
NS(=O)(=O)c1cc2c(cc1Cl)NC=NS2(=O)=O,inactive,–
O=C(O)CCCC[C@@H]1SC[C@@H]2NC(=O)N[C@@H]21,inactive,–
CC(CCc1ccccc1)NCC(O)c1ccc(O)c(C(N)=O)c1 (stereo not given),–,16.3% (inactive)
COC(=O)c1ccc(C)cc1,inactive,–
Cc1c(O)cccc1O,–,7.33% (inactive)
CN(C(=O)CCCOc1ccc2[nH]c(=O)ccc2c1)C1CCCCC1,–,2.84% [at 42.5 µM] (inactive)
CSc1c(Cl)c(Cl)c(Cl)c(Cl)c1Cl,–,-3.82% (inactive)
NNc1nncc2ccccc12,inactive,–
CCC(N)(CO)CO,–,-4.64% (inactive)
CC/C=C\C/C=C\C/C=C\CCCCCCCC(=O)OC,–,9.87% (inactive)
CCN(CC)CCNC(=O)c1cc(Cl)c(N)cc1OC,–,7.43% [at 42.5 µM] (inactive)
CCOC(=O)c1ccccc1O,–,-3.67% [at 42.5 µM] (inactive)
CCCCCCCCCC#N,–,0.671% (inactive)
Cc1ccc(C(=O)Oc2ccc(C(O)CNC(C)(C)C)cc2OC(=O)c2ccc(C)cc2)cc1 (stereo not given),–,14.9% [at 42.5 µM] (inactive)
CC(=O)N/N=C/c1ccc([N+](=O)[O-])o1,–,3.24% [at 42.5 µM] (inactive)
CS(=O)(=O)c1ccc([C@@H](C[C@H]2CCC(=O)C2)C(=O)Nc2cnccn2)cc1Cl,–,4.37% (inactive)
CC(C)C=O,–,17.6% (inactive)

# From PubChem BioAssay (Tox21)
